# According to the supplement of paper PMC6555819:
# Experiments:
# Assay in all cases: PBM binding z-score (relative to random genomic background probes); higher = stronger binding; sequences stand for … in GC…GCGATTGACAGCGTAGAATGAAGG
# [1] = tested on: RARb homodimer (NR concentration 270 nM)
# Summary of the method: (§1)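 The probes on custom Agilent 4×180K protein-binding microarrays were double-stranded, with 34-nt variable regions bearing direct-repeat seeds, single-nucleotide variants, half-site ablations and random human genomic background sequences. Incubation lasted 1 h with ligand-free nuclear receptor dimers in PBS pH 7.4, 2% milk, 0.02% Triton X-100, 1 mM DTT, 0.2 mg/mL BSA and 0.4 mg/ml salmon testes DNA. Antibodies against each partner (one per run) detected bound dimers, and fluorescence scans were regression-normalized. Binding z-scores take the random background probes as reference.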
# [2] = tested on: RARg:RXRa (NR concentration 270 nM, RXRa partner concentration 90 nM)
# Summary of the method: as §1
# [3] = tested on: RARg homodimer (NR concentration 270 nM)
# Summary of the method: as §1
# [4] = tested on: RXRa DBDmut IVT, anti-RXR (DBD mutation: RXRa K156A/R161A, NR concentration 90 nM)
# Summary of the method: as §1
# [5] = tested on: RXRa homodimer (NR concentration 180 nM)
# Summary of the method: as §1
# [6] = tested on: THRa:RXRa (NR concentration 90 nM, RXRa partner concentration 90 nM)
# Summary of the method: as §1
# [7] = tested on: THRa homodimer (NR concentration 90 nM)
# Summary of the method: as §1
# [8] = tested on: VDR homodimer (NR concentration 270 nM)
# Summary of the method: as §1
Sequence,PBM binding z-score [1],PBM binding z-score [2],PBM binding z-score [3],PBM binding z-score [4],PBM binding z-score [5],PBM binding z-score [6],PBM binding z-score [7],PBM binding z-score [8]
GATACCGGGTCAGCTAGAGGCCAGAGTATGGAAA,2.63,5.9,3.71,-0.115,2.83,2.64,0.0916,-0.166
AGAATGAGGTTATTAAGATCACGGAATTGCGGTC,0.99,1.37,1.01,2.19,2.01,2.42,0.72,1.73
CAAACTAGGTAACCGGAAGGTCAAAGTCCGCATG,4.17,4.35,3.57,0.531,3.79,3.26,1.44,2.22
GCTATTAGTTGAGAGGGCAACCGAATGATTCTCG,1.14,0.913,1.01,0.884,0.882,0.555,-0.117,0.435
TCTGGTTGGTCAAAGGTCACACACTCGAAATGCG,4.94,7.36,6.25,1.79,8.3,4.07,2.65,3.34
GATACAGGGTCAGCTAGAGGCAAGAGTATGGAAA,2.77,4.72,4.64,0.963,4.52,2.8,0.438,0.394
ATCTCGAGGTAACAAGTTCAGTGAAAGAGAGGAC,1.83,2.13,1.42,0.518,1.15,2.31,0.969,2.28
CCAGACAGGTGAGAAGGTAACGCAGCCTCGATTA,0.798,0.793,0.415,0.201,0.556,0.331,0.41,-0.143
TCGAGTAGGTTACCCATGGGGCATTCAGCTTTCT,0.802,1.61,0.414,0.106,0.689,0.2,-0.507,-0.557
TCATGTAGATCAACAGGAGGTTAAGAAAGATCGA,0.329,0.904,0.374,0.621,1.04,0.683,-0.647,0.15
AGTCAAAGTTCACTAGGTAACGTACGATTCAGCT,4.12,4.87,5.61,4.41,3.85,2.2,0.165,4
CAGCCTAGGTAAGGGCCAGTATAGGAGGAACGTT,-0.166,-0.284,0.264,-1.12,-0.418,-0.373,-0.773,-0.434
GCGACTGGGGCAAAGCAGGTTCCCATAAGGTTGG,0.109,-0.179,0.0897,-0.512,-0.314,1.38,-0.261,-0.513
AATACAGGGTCATCGTTGGCCAGAGTACGCACAG,3.58,5.68,5.14,3.53,6.56,3.95,1.53,3.86
AGTCAAAGTCCACTAGGTAACGTAAGATTCAGCT,0.615,0.39,0.85,0.801,-0.0426,0.284,0.284,-0.159
CGAACTAGGTCATTGACAGGCCAGTGAATAGTAA,2.44,4.45,4.53,1.99,3.06,2.53,0.248,0.674
CATCCAAGGTCAATGCTAGGTCAGTGAAAGCATT,4.85,7.59,6.9,3.53,5.4,4.39,2.95,3.16

Sequence,PBM binding z-score [1],PBM binding z-score [2],PBM binding z-score [3],PBM binding z-score [4],PBM binding z-score [5],PBM binding z-score [6],PBM binding z-score [7],PBM binding z-score [8]
CCTTGCAGGCCAGGGTCACTCAAGCATTTCGCTT,2.93,3.21,2.83,0.484,3.43,2.76,1.07,1.18
ATACCAAGGTGATTGTGAGGTCGTTGATACTAAC,2.03,2.19,1.08,1.27,1.59,3.66,2.94,3.33
TCGAGTAGGTTAGGGGCATTGAGAATGGCGTCGA,0.964,0.14,0.129,0.205,0.572,0.83,0.383,0.492
ACAGACAGGGGATGAAGGTAACTCAGGCTATCAT,0.714,0.0982,0.418,0.422,0.188,0.765,0.491,-0.173
GCTAGCAGGCCATTTGGCTCACTCAATGACGGGC,-1.05,-0.42,-0.0728,0.0311,-0.355,-1.69,-1.04,-0.733
CGAACTAGGTCAAGGAAAGTGAATCTCCGCACGC,2.71,3.5,3.7,1.16,2.43,2.42,0.746,0.143
TCATATTGGTAAAAGGTGAAAGTCGGTGTGGTAA,2,1.24,0.709,1.66,1.99,1.62,0.665,0.829
ATCTCTAGGTACCCAAGTTCAGTGAATGCCGAAC,1.41,0.712,0.515,1.14,0.528,0.968,0.385,2
CGAAATAGGTCAGAACAGGACAGTGAAGGATGAT,2.82,3.36,4.15,0.269,2.42,4.13,0.228,0.382
TCATATTGGTAAATGCTAGGTGAAAGTCCGATCT,0.619,0.03,0.0161,1.7,0.255,0.808,0.878,0.578
TCGAGTAGGATACCAATGGGGCATTCAGCTTTCT,-0.451,-0.58,-0.482,0.0326,-0.263,-1.38,-1.03,-1.09
CAGCCGAGGTCAGGGCCAGTATAGGAGGAACGTT,3.81,5.52,5.53,2.15,5.24,3.92,1.97,1.53
CCTACCAGGCCAATCTGGGTCACTCAAGGCTTGA,2.5,1.37,1.64,-0.157,1.01,3.84,1.34,0.435
TGGCCTAGGTCATTCAGGGGCCAGTATAGAAAGC,3.18,6.37,5.07,1.39,3.29,3.47,0.314,1.37
TCTTGTAGATCACGCAGGTTAAGAAAGCCTGAGT,0.254,0.174,0.0532,0.693,0.723,0.601,-0.33,-0.258
CAGCCTGGGTCAGGGCCAGTATAGGAGGAACGTT,2.07,2.63,2.76,-1.29,1.51,1.09,-0.124,-0.545
CCTACTGGGCCATTCAGAGGTCCTTGATCATATG,0.208,-0.0281,-0.184,-0.26,-0.29,-0.305,-0.128,-0.336
